# Source: PubChem
# This is a sample that favours compounds with a hit; in the whole collection about 27% have one here.
# CYP2C9 act: human CYP2C9 activators, primary screen, biochemical, luminescence. activation factor at 5 µM. AID 1024, 2008. recombinant CYP2C9, luciferin-H conversion; hits give high values; factor 1 = untreated enzyme, 0 = blocked. 1.4% of 96,000 active;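 active means activation factor of 2 or more for CYP2C9 at a 5 µM dose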
# sEH inhibitor: soluble epoxide hydrolase inhibitors, primary screen, biochemical, human sEH; inhibition, % at 2 µM; recombinant human sEH enzymatic activity assay; 0.34% of 91,000 active; in the data active means inhibition above about 80%
# CYP2C19 inhib: blockers of cytochrome P450 2C19 activity – biochemical, luminescence, ADME assay, primary screen | P33261 | CYP2C19 Supersomes, luciferin-H EGE luminescence, 30 min | inhibition, % at 5 µM | 21% of 96,000 active;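 active means CYP2C19 inhibition above a set limit at 5 µM in the primary screen, cut at about 50% in these data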
# Target sequence (P33261 whole entry, looked up): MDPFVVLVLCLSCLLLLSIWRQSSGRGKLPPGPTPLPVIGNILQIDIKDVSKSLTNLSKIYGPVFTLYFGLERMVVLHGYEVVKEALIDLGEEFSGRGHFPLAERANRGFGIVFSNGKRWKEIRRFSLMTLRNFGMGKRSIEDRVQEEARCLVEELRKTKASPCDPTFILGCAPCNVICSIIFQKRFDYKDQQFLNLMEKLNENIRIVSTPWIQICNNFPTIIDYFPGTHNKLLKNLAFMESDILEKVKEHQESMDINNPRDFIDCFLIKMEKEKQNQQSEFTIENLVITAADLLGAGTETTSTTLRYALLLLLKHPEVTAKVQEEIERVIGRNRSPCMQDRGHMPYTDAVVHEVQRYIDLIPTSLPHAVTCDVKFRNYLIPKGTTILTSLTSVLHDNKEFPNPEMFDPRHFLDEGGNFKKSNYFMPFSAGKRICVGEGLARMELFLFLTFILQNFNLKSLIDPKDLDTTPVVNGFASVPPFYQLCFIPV
# sEH activator: soluble epoxide hydrolase activators, primary screen, biochemical, human sEH; activation, % at 2 µM; 0.04% of 91,000 active; Bifunctional epoxide hydrolase 2 (Homo sapiens), P34913; purified human sEH enzymatic activity, activator screen; in the data active means activation above about 37%
# CYP2C9 inh: blockers of cytochrome P450 2C9 activity – biochemical, luminescence, ADME assay, primary screen | P11712 | CYP2C9 Supersomes, luciferin-H conversion | inhibition, % at 5 µM | 20% of 96,000 active;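 active means blocking of liver enzyme CYP2C9 beyond about 50% at 5 µM, limit read from the data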
# CYP2C19 activ: human CYP2C19 activators, primary screen, biochemical, luminescence | 96,000 tested, under 10 active | activation factor at 5 µM | recombinant CYP2C19, luciferin-H EGE luminescence; hits give high values; 0 = fully inhibited enzyme, 1 = untreated enzyme | Cytochrome P450 2C19 (Homo sapiens), P33261;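 active means activation factor of at least 2 at 5 µM in the primary screen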
# Hits are given with their value; i = inactive; nt = no result given.
SMILES,CYP2C9 act,sEH inhibitor,CYP2C19 inhib,sEH activator,CYP2C9 inh,CYP2C19 activ
COc1ccc(C2C3=C(CCCC3=O)Nc3nc(SCc4ccc(C(=O)O)cc4)nn32)cc1OC (stereo not given),i,i,i,i,i,i
O=C1CC(NC23CC4CC(CC(C4)C2)C3)C(=O)N1c1ccc2c(c1)OCO2 (stereo not given),i,i,i,i,i,i
CC(C)c1ccc(C(=O)CSc2n[nH]c(-c3ccncc3)n2)cc1,i,i,92.6,i,94.3,i
CNC(=O)NC(=O)CSc1ncc(C(F)(F)F)cc1Cl,i,i,i,i,i,i
Cc1nn2c(-c3ccc(Cl)cc3)ccnc2c1-c1ccccc1,i,i,i,i,i,i
O=C1CC(N2CCN(S(=O)(=O)c3ccc(Cl)cc3)CC2)C(=O)N1CCc1ccccc1 (stereo not given),nt,i,nt,i,nt,nt
CCc1ccc(CNc2ccc3c(c2)ncn3C)cc1,i,i,69.5,i,i,i
CC(C)CCNS(=O)(=O)c1ccc(-c2ccc(S(=O)(=O)NCCC(C)C)cc2)cc1,i,i,i,i,i,i
COc1nc(N)c(S(=O)(=O)c2ccccc2C)cc1C#N,i,i,78,i,i,i
CCCCCCN1CC(O)=C(c2nc3ccccc3[nH]2)C1=N,i,nt,59,nt,90,i
O=[N+]([O-])c1ccccc1/C=N/Nc1nccnc1Cl,i,i,i,i,i,i
CC(C)C[C@H](N)c1nnc(S(=O)(=O)Cc2ccc(F)cc2)o1,i,nt,i,nt,i,i
CCCC(=O)Nc1ccc(C(=O)NNC(=O)c2ccccc2Br)cc1,i,i,i,i,i,i
COC(=O)CN1C(=O)C2(C(C#N)=C(N)Oc3c2c(C)nn3-c2ccccc2)c2ccccc21 (stereo not given),nt,i,nt,i,nt,nt
COc1ccc2[nH]c(=O)c(CN(CCCN3CCOCC3)C(=O)NCc3ccccc3)cc2c1,i,i,i,i,i,i
CCCN(C(=S)Nc1ccccc1)C1CCS(=O)(=O)C1 (stereo not given),i,i,i,i,i,i
Cc1ccc(S(=O)(=O)N2CCCCC2C(=O)N2CCN(c3ccccc3F)CC2)cc1 (stereo not given),2.2,i,i,i,i,i
CCOC(=O)C(C(=O)Nc1ccc(C)cc1)C1CCCCC1 (stereo not given),i,i,79,i,56,i
Nc1c(Cl)cc(Cl)cc1C(=O)OCC(=O)NC1CC1,2.1,i,i,i,i,i
COC(=O)c1ccccc1NC(=O)n1cc(C)cn1,i,nt,i,nt,i,i
COc1ccc(CCNS(=O)(=O)c2cccc(S(=O)(=O)N3CCCC3)c2)cc1OC,i,nt,96.3,nt,83.5,i
O=S(=O)(Nc1cccc(CCc2ccccn2)c1)c1ccc2ccccc2c1,i,i,99,i,i,i
CCc1ccc(OCC(O)CN2CCN(c3ccccc3)CC2)cc1 (stereo not given),i,i,67,i,i,i
O=S1(=O)CCN2C(=N1)Sc1c2ccc2c1CCCC2,i,nt,70,nt,i,i
COc1ccccc1C(=O)Nc1ccc(S(=O)(=O)N2CCOCC2)cc1,5.2,i,i,i,i,i
SMILES,CYP2C9 act,sEH inhibitor,CYP2C19 inhib,sEH activator,CYP2C9 inh,CYP2C19 activ
Cc1ccc(C(=O)Nc2ccc3c(c2)CCC3)o1,i,nt,78,nt,i,i
CCOc1cc(NC2CS(=O)(=O)CC2O)c(OCC)cc1NC(=O)c1ccccc1 (stereo not given),i,i,i,i,i,i
O=C(Nc1cccnc1)C1COc2ccccc2O1 (stereo not given),i,i,62.0,i,i,i
COc1cccc(-c2nc(=S)c3c(n2CCCO)CCCC3)c1,i,i,i,i,i,i
CCOc1ccc(-n2c(COc3ccccc3)nnc2SCC(N)=O)cc1,i,i,76,i,i,i
Cc1cc(N)n2ncc(-c3cccc(Br)c3)c2n1,i,i,i,i,71.5,i
O=C(CC1COc2ccccc2O1)NCCc1ccccc1 (stereo not given),i,i,54,i,i,i
Cc1ccc(C)c(S(=O)(=O)N2C(=S)NC(=O)C2CC(C)C)c1 (stereo not given),i,i,i,i,80,i
CCOC(=O)c1nn(-c2ccccc2C)c2nc(CC(C)C)c(C#N)c(=O)n12,nt,i,nt,i,nt,nt
